A selection: hits, their analogues and other compounds. The true share with any hit is near 4.6%.
D1 potentiator: human D1 dopamine receptor positive modulation | hit rate 0.036% among 360,000 | HEK293 TREx D1 cells, calcium flux, dopamine EC20 potentiation | AID 504651 | potentiation, % at 10 µM; in the data active = potentiation above about 30%; note: 0% is about no effect
Target sequence (P21728 whole entry, looked up): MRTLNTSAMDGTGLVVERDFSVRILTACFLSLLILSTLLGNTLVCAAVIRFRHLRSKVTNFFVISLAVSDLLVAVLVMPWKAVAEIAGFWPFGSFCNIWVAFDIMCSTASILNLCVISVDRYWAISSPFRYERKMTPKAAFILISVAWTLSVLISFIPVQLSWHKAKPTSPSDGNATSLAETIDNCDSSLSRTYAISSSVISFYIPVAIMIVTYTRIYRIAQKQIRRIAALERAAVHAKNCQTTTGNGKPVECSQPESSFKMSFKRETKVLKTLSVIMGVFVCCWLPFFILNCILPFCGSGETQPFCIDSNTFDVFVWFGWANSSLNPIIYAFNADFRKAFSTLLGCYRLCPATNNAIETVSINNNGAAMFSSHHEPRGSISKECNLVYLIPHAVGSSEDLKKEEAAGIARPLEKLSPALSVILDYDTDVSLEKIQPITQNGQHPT
D1 antag: antagonists of human D1 dopamine receptor; HEK293 TREx D1 cells, calcium flux, dopamine EC80; hits give low values; activity change, negative = inhibition, % at 10 µM; AID 504652; hit rate 3.2% among 360,000; in the data active = activity change below about -30%; note: % is set by controls: 0 for no effect and ±100 for the full control effect
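Compound effects on dopamine-evoked calcium signalling were measured in tetracycline-induced HEK293 Trex D1 cells. Dopamine at EC80 followed a 180 s compound pre-read, and fluorescence was tracked kinetically for 180 s more.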
TRHR ag: activates the human TRH receptor; TRHR cells, calcium flux fluo-8, FDSS agonist mode; activation, % at 2 µM; P34981; hit rate 0.18% among 360,000; note: 0% is about no effect
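TRHR-expressing cells loaded with fluo-8 calcium dye; 23 nL library compound pin-transferred, kinetic FDSS fluorescence (Ex 480/Em 530) recorded about 180 s for agonist-induced calcium release, before a 10 nM TRH EC20 addition for potentiator mode.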
D1 agonist: agonists of human D1 dopamine receptor; P21728; HEK293 T-REx D1 cells, calcium flux, agonist mode; activation, % at 2 µM; hit rate 1% among 360,000; note: 0% is about no effect
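Agonism was scored from calcium flux recorded over 180 s (1 read/s) after pintool compound addition, following a 10-cycle baseline. Cells were inducible force-coupled HEK293 TREx D1, plated overnight at 30 C and loaded with no-wash calcium dye.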
TRHR enhancer: allosterically enhances the human TRH receptor; P34981; TRHR cells, fluo-8 calcium fluorescence, EC20 TRH enhancement; enhancement, % at 2 µM; hit rate 0.66% among 360,000; in the data active = enhancement above about 30%; note: 0% is about no effect
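TRHR-expressing cells loaded with fluo-8 calcium dye were read kinetically (ex 480/em 530) during compound addition, then stimulated with an EC20 of TRH (10 nM final). Enhancement of the Gq-mediated intracellular calcium response was scored.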
An asterisk follows results filed as active; nt = not tested or not shown. Cut-off read from the data, not from the text of the source, unless noted: active = activation above about 30%; inactive = the rest.

SMILES	D1 potentiator	D1 antag	TRHR ag	D1 agonist	TRHR enhancer
Clc1cccc2c3c([nH]c12)CCNC3	-10	-16	1	2	-2
CCCCCCC(=O)NNC(=O)CC(=O)Nc1ccccc1C(=O)O	-4	-11	-1	3	-5
Cc1nc(-c2ccc(C)c(S(=O)(=O)N3CCC(C(=O)NCc4ccc(Cl)cc4)CC3)c2)no1	2	-17	0	1	30*
Cc1ccc2nc(/C(C#N)=C/c3ccc(O)c(O)c3)[nH]c2c1	-3	-20	15	7	8
CCC1CCCCN1C(=O)c1cc(COc2ccc(-n3cncn3)cc2)on1 (stereo unspecified)	-10	-34*	-1	17	5
CCOC(=O)C1=C(N)OC2=C(C(=O)CC(C)(C)C2)C1c1ccc(CC)s1 (stereo unspecified)	1	7	1	1	0
COc1cc2c(c(OC)c1OC)-c1c(cc3c(c1OC)OCO3)C1OC2[C@@H](C)[C@H]1C (stereo partly specified)	-2	-46*	0	2	9
COc1ccc(CNC(=O)CC23CC4CC(CC(C4)C2)C3)cc1OC	9	-15	0	0	5
CC(C)C(C(=O)OCC(=O)c1cccc([N+](=O)[O-])c1)N1C(=O)[C@@H]2[C@H]3CC[C@H](C3)[C@@H]2C1=O (stereo partly specified)	2	-33*	0	2	-4
O=C(CCc1ccccc1)N1CCN(S(=O)(=O)c2cccs2)CC1	-3	-40*	0	3	0
O=C(NC1CCCc2ccccc21)c1cccc(Br)c1 (stereo unspecified)	-2	-44*	-1	3	-2
COc1ccc(OCCn2ccnc2)cc1	-4	7	0	0	-3
CCOC(=O)Nc1ccc(S(=O)(=O)Nc2nccc(C)n2)cc1	2	2	0	0	-5
COc1ccc(S(=O)(=O)N2CCOCC2)cc1NC(=O)[C@@H]1CCCN1C(=O)c1cccs1	-2	2	0	0	1
CCC(C)NC(=O)c1ccccc1NC(=O)CN(c1ccc(OC)cc1)S(C)(=O)=O (stereo unspecified)	-5	-7	0	0	12
Cc1c(C#N)c(N)nc2c3c(sc12)NC(=O)CC3c1ccc(F)cc1 (stereo unspecified)	-7	-31*	0	1	-6
COc1cc(OC)c(NC(=O)Nc2cccc(OCc3cc(=O)n4ccccc4n3)c2)cc1Cl	-6	-40*	0	2	1
Cc1ccc(C(=O)NCc2ccc3c(c2)CCO3)cc1C	-3	-48*	0	3	-5
CCc1ccc(NC(=O)C(=O)NCCc2sc(-c3ccc(C)cc3)nc2C)cc1	-2	25	0	0	-4
COc1ccc(/C=C/C(=O)C2CC2)cc1COc1c(C)cccc1C	0	2	2	11	4
Cc1cc(OCC(=O)OCC(=O)NC2CCCC2)ccc1Cl	-5	-36*	0	9	0
CC(=O)n1c(C=Nc2ccc(Cl)cc2)c(O)c2ccccc21	1	2	-4	39*	9
CC(C)(C)c1ccc(C(=O)NCC(=O)OCC(=O)Nc2nc(-c3ccc(F)cc3)cs2)cc1	2	-2	1	6	0
Cc1ccccc1NC(=O)[C@H](CSCc1ccccc1)N1Cc2ccccc2C1=O	-3	-15	1	6	-3
COc1ccc(CCNC(=O)c2ccc3c(c2)N(Cc2ccccc2)C(=O)c2ccccc2S3=O)cc1OC (stereo unspecified)	-5	-4	0	3	14
SMILES	D1 potentiator	D1 antag	TRHR ag	D1 agonist	TRHR enhancer
Cc1nc(-c2cccc(NC(=O)c3cccc(S(=O)(=O)N4CCCC4)c3)c2)cs1	1	-32*	0	2	-1
CCOC(=O)N1CCN(C(=O)Cc2c(C(=O)O)n(C)c3ccccc23)CC1	0	3	1	1	4
O=C(c1cccc(Cl)c1)N1CCN(Cc2ccc3c(c2)OCO3)CC1	-3	-3	0	2	0
Cc1cc(C)n2c(SCC(=O)NCc3ccco3)nnc2n1	0	-59*	1	0	1
O=C(CSc1n[nH]c(=O)n1Cc1ccccc1)Nc1ccc(F)c(F)c1F	-4	4	-2	34*	22
O=C(Cc1ccccc1)Nc1ccc(NC(=O)Cc2ccccc2)c(Cl)c1	0	-36*	0	2	-6
O=C(COC(=O)c1ccco1)Nc1nc2ccc([N+](=O)[O-])cc2s1	-13	-52*	0	9	-7
Cc1ccc(Cl)c(OCCCCN(C)Cc2ccccc2)c1	-12	-29	0	3	4
Cc1onc(-c2ccccc2)c1C(=O)OCC(=O)Nc1ccccc1	1	-12	0	5	15
Cc1ccc(C)c(N2CCN(C(=S)NC3CCCCC3)CC2)c1	-7	1	0	0	1
CCOc1ccc(NC(=O)CN(C)C(=O)c2cc(-c3cccs3)nn2-c2ccccc2)cc1OCC	-4	-57*	-1	1	-4
Cc1ccc(C)c(OCc2nnc(N)s2)c1	-7	7	0	2	35*
CC1=[N+](C)c2c(ccc3cccnc23)C1(C)C	-4	-29	4	17	-11
Cc1c(NC(=O)COc2ccc3ccc(=O)oc3c2)c(=O)n(-c2ccccc2)n1C	-4	6	0	3	-2
CCN1CCN(C2=CC3=CC(=C(C#N)C#N)CCC3CC2)CC1 (stereo unspecified)	18	-20	235*	590*	-22
S=C(NCc1ccccc1)NCc1ccc(Cl)cc1	0	-15	0	6	-1
COc1ccc2c(c1)c(CC(=O)Nc1cccc(F)c1C)c(C)n2C(=O)c1ccc(Cl)cc1	-2	17	2	1	14
Cc1nnc(SCC(=O)N2CCCCC2)s1	5	2	0	0	0
O=C(CCN1C(=O)/C(=C\c2ccccc2)SC1=S)NCCCN1CCOCC1	1	26	-1	0	4
CC1(c2ccc(OC(F)F)cc2)NC(=O)N(CC(=O)N2CCN(C(=O)c3ccco3)CC2)C1=O (stereo unspecified)	-1	-30*	0	2	-3
CC1CCCCN1C(=O)CNCc1ccc(F)cc1 (stereo unspecified)	-11	10	-1	2	-10
Cc1c(C(=O)NCC2CCCO2)oc2ccccc12 (stereo unspecified)	nt	-31*	0	0	2
COCCN1C(=O)c2oc3cc(C)cc(C)c3c(=O)c2C1c1cccc(O)c1 (stereo unspecified)	-1	10	0	0	5
Cc1ccc2nc3c(cc2c1)c(NC(=O)C1CCCO1)nn3CC(C)C (stereo unspecified)	-2	nt	0	1	6

Compound activity from PubChem.
